Results published in PubChem BioAssay AID1159580 (chemical genetic matrix, 2015).
Hit rate of the full screen: of about 5,500 compounds, about 2,000 (36%) were called active. About 18% were inconclusive and are not listed. No stated cut-off is given here; in the data, active means normalized growth mostly below about 0.91 (no sharp cut-off); inconclusive means no clear call, values can overlap the other calls; inactive means mostly above about 0.92. The list shows a part of the results.

Assay: chemical genetic growth profiling, strain panel (AID 1159580);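 further: tested at 20 µM; growth read once vehicle control cultures reached saturation at 30 °C; 1 = growth at the plate median or of vehicle wells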
Settings: growth OD
[1] = S. cerevisiae deletion strains, locus YCL061C, strain MRC1, stronger effect = lower value
[2] = S. cerevisiae deletion strains, locus YHR030C, strain SLT2, stronger effect = lower value

Measured: normalized growth

CCOC(CN(c1ccc(F)cc1)S(=O)(=O)c1ccc(F)cc1F)OCC
inactive: S. cerevisiae deletion strains, locus YAL013W, strain DEP1, stronger effect = lower value 1 | S. cerevisiae deletion strains, locus YBR229C, strain ROT2, stronger effect = lower value 1 | [1] 1.01 | S. cerevisiae deletion strains, locus YDL101C, strain DUN1, stronger effect = lower value 0.98 | S. cerevisiae deletion strains, locus YDL134C, strain PPH21, stronger effect = lower value 1.01 | S. cerevisiae deletion strains, locus YDR150W, strain NUM1, stronger effect = lower value 0.957 | S. cerevisiae deletion strains, locus YEL061C, strain CIN8, stronger effect = lower value 0.986 | S. cerevisiae deletion strains, locus YGR078C, strain PAC10, stronger effect = lower value 0.997 | [2] 0.936 | S. cerevisiae deletion strains, locus YHR087W, strain rtc3, stronger effect = lower value 1.03 | S. cerevisiae deletion strains, locus YJR043C, strain POL32, stronger effect = lower value 0.989 | S. cerevisiae deletion strains, locus YJR075W, strain HOC1, stronger effect = lower value 0.981 | S. cerevisiae deletion strains, locus YLR039C, strain RIC1, stronger effect = lower value 0.96 | S. cerevisiae deletion strains, locus YLR058C, strain SHM2 (second series), stronger effect = lower value 0.996 | S. cerevisiae deletion strains, locus YLR085C, strain ARP6, stronger effect = lower value 1.01 | S. cerevisiae deletion strains, locus YLR262C, strain YPT6, stronger effect = lower value 0.935 | S. cerevisiae deletion strains, locus YML094W, strain GIM5, stronger effect = lower value 0.999 | S. cerevisiae deletion strains, locus YMR219W, strain ESC1, stronger effect = lower value 0.994 | S. cerevisiae deletion strains, locus YMR263W, strain SAP30, stronger effect = lower value 0.987 | S. cerevisiae deletion strains, locus YMR307W, strain GAS1, stronger effect = lower value 0.731 | S. cerevisiae deletion strains, locus YNL153C, strain GIM3, stronger effect = lower value 1.01 | S. cerevisiae deletion strains, locus YNL298W, strain CLA4 (second series), stronger effect = lower value 1.01 | S. cerevisiae deletion strains, locus YNL322C, strain KRE1, stronger effect = lower value 0.995 | S. cerevisiae deletion strains, locus YNR030W, strain Alg12, stronger effect = lower value 0.993 | S. cerevisiae deletion strains, locus YOL006C, strain TOP1, stronger effect = lower value 1.03 | S. cerevisiae deletion strains, locus YPL055C, strain LGE1, stronger effect = lower value 1.04 | S. cerevisiae deletion strains, locus YPL241C, strain CIN2, stronger effect = lower value 1 | S. cerevisiae deletion strains, locus YPR135W, strain CTF4, stronger effect = lower value 1.02 | S. cerevisiae strains, strain wild type, stronger effect = lower value 0.991

C/C=C\C1=C(C(=O)O)N2C(=O)C(NC(=O)C(N)c3ccc(O)cc3)C2SC1 (stereo not drawn)
inactive: S. cerevisiae deletion strains, locus YAL021C, strain ccr4, stronger effect = lower value 0.983 | S. cerevisiae deletion strains, locus YAL026C, strain drs2, stronger effect = lower value 1.01 | S. cerevisiae deletion strains, locus YAL030W, strain snc1, stronger effect = lower value 1 | S. cerevisiae deletion strains, locus YBL061C, strain skt5, stronger effect = lower value 1.02 | S. cerevisiae deletion strains, locus YBR009C, strain hhf1, stronger effect = lower value 1.01 | S. cerevisiae deletion strains, locus YBR023C, strain chs3, stronger effect = lower value 1.01 | S. cerevisiae deletion strains, locus YBR171W, strain sec66, stronger effect = lower value 1.01 | S. cerevisiae deletion strains, locus YBR231C, strain swc5, stronger effect = lower value 1.01 | S. cerevisiae deletion strains, locus YBR279W, strain paf1, stronger effect = lower value 1 | S. cerevisiae deletion strains, locus YCL011C, strain gbp2, stronger effect = lower value 1 | S. cerevisiae deletion strains, locus YCL016C, strain dcc1, stronger effect = lower value 1 | [1] 1 | S. cerevisiae deletion strains, locus YCL069W, strain vba3, stronger effect = lower value 1.01 | S. cerevisiae deletion strains, locus YCR088W, strain abp1, stronger effect = lower value 1.01 | S. cerevisiae deletion strains, locus YDL005C, strain med2, stronger effect = lower value 1 | S. cerevisiae deletion strains, locus YDL040C, strain nat1, stronger effect = lower value 1.01 | S. cerevisiae deletion strains, locus YDR001C, strain nth1, stronger effect = lower value 1.01 | S. cerevisiae deletion strains, locus YDR069C, strain doa4, stronger effect = lower value 0.995 | S. cerevisiae deletion strains, locus YDR137W, strain rgp1, stronger effect = lower value 1.01 | S. cerevisiae deletion strains, locus YDR159W, strain sac3, stronger effect = lower value 0.987 | S. cerevisiae deletion strains, locus YDR195W, strain ref2 0.978 | S. cerevisiae deletion strains, locus YDR297W, strain sur2, stronger effect = lower value 1 | S. cerevisiae deletion strains, locus YDR334W, strain swr1, stronger effect = lower value 1.01 | S. cerevisiae deletion strains, locus YDR335W, strain msn5, stronger effect = lower value 1.01 | S. cerevisiae deletion strains, locus YDR392W, strain spt3, stronger effect = lower value 0.991 | S. cerevisiae deletion strains, locus YEL003W, strain gim4, stronger effect = lower value 1 | S. cerevisiae deletion strains, locus YEL037C, strain rad23, stronger effect = lower value 1.01 | S. cerevisiae deletion strains, locus YEL061C, strain CIN8 (second series), stronger effect = lower value 1 | S. cerevisiae deletion strains, locus YER015W, strain faa2, stronger effect = lower value 1 | S. cerevisiae deletion strains, locus YER016W, strain bim1, stronger effect = lower value 1.01 | S. cerevisiae deletion strains, locus YER111C, strain swi4, stronger effect = lower value 0.996 | S. cerevisiae deletion strains, locus YER155C, strain BEM2 (second series), stronger effect = lower value 1.01 | S. cerevisiae deletion strains, locus YFR010W, strain ubp6, stronger effect = lower value 1.02 | S. cerevisiae deletion strains, locus YGL167C, strain pmr1, stronger effect = lower value 1.01 | S. cerevisiae deletion strains, locus YGL173C, strain kem1, stronger effect = lower value 1 | S. cerevisiae deletion strains, locus YGL227W, strain vid30, stronger effect = lower value 1.01 | S. cerevisiae deletion strains, locus YGL240W, strain doc1, stronger effect = lower value 0.988 | S. cerevisiae deletion strains, locus YGL253W, strain hxk2, stronger effect = lower value 1.01 | S. cerevisiae deletion strains, locus YHR013C, strain ard1, stronger effect = lower value 0.997 | S. cerevisiae deletion strains, locus YHR027C, strain rpn1, stronger effect = lower value 0.993 | [2] 1.02 | S. cerevisiae deletion strains, locus YHR079C, strain IRE1, stronger effect = lower value 1.04 | S. cerevisiae deletion strains, locus YHR142W, strain chs7, stronger effect = lower value 1.03 | S. cerevisiae deletion strains, locus YJL092W, strain hpr5, stronger effect = lower value 1.01 | S. cerevisiae deletion strains, locus YJL095W, strain BCK1 (second series), stronger effect = lower value 0.998 | S. cerevisiae deletion strains, locus YJL095W, strain BCK1, stronger effect = lower value 0.997 | S. cerevisiae deletion strains, locus YJL115W, strain asf1, stronger effect = lower value 0.999 | S. cerevisiae deletion strains, locus YJL129C, strain trk1, stronger effect = lower value 1.02 | S. cerevisiae deletion strains, locus YJL154C, strain vps35, stronger effect = lower value 1.01 | S. cerevisiae deletion strains, locus YJL164C, strain tpk1, stronger effect = lower value 1.02 | S. cerevisiae deletion strains, locus YJL166W, strain qcr8, stronger effect = lower value 1 | S. cerevisiae deletion strains, locus YJR066W, strain TOR1, stronger effect = lower value 0.982 | S. cerevisiae deletion strains, locus YKL160W, strain elf1, stronger effect = lower value 1 | S. cerevisiae deletion strains, locus YKR026C, strain gcn3, stronger effect = lower value 1 | S. cerevisiae deletion strains, locus YKR091W, strain srl3, stronger effect = lower value 1 | S. cerevisiae deletion strains, locus YLL001W, strain dnm1, stronger effect = lower value 1.01 | S. cerevisiae deletion strains, locus YLL026W, stronger effect = lower value 0.999 | S. cerevisiae deletion strains, locus YLL041C, strain sdh2, stronger effect = lower value 1.03 | S. cerevisiae deletion strains, locus YLR027C, strain aat2, stronger effect = lower value 1.01 | S. cerevisiae deletion strains, locus YLR113W, strain HOG1, stronger effect = lower value 0.957 | S. cerevisiae deletion strains, locus YLR221C, strain rsa3, stronger effect = lower value 1 | S. cerevisiae deletion strains, locus YLR258W, strain gsy2, stronger effect = lower value 1.02 | S. cerevisiae deletion strains, locus YLR262C, strain YPT6 (second series), stronger effect = lower value 1.01 | S. cerevisiae deletion strains, locus YLR320W, strain mms22, stronger effect = lower value 1.02 | S. cerevisiae deletion strains, locus YLR342W, strain FKS1, stronger effect = lower value 1 | S. cerevisiae deletion strains, locus YLR357W, strain rsc2, stronger effect = lower value 1.01 | S. cerevisiae deletion strains, locus YLR370C, strain arc18, stronger effect = lower value 1.02 | S. cerevisiae deletion strains, locus YLR384C, strain iki3, stronger effect = lower value 1.02 | S. cerevisiae deletion strains, locus YML120C, strain ndi1, stronger effect = lower value 1.02 | S. cerevisiae deletion strains, locus YMR058W, strain fet3, stronger effect = lower value 1.01 | S. cerevisiae deletion strains, locus YMR125W, strain sto1, stronger effect = lower value 1.02 | S. cerevisiae deletion strains, locus YMR129W, stronger effect = lower value 1.01 | S. cerevisiae deletion strains, locus YMR205C, strain PFK2, stronger effect = lower value 1.02 | S. cerevisiae deletion strains, locus YMR231W, strain pep5, stronger effect = lower value 1 | S. cerevisiae deletion strains, locus YNL071W, strain lat1, stronger effect = lower value 1.01 | S. cerevisiae deletion strains, locus YNL183C, strain NPR1, stronger effect = lower value 0.959 | S. cerevisiae deletion strains, locus YNL209W, strain ssb2, stronger effect = lower value 0.997 | S. cerevisiae deletion strains, locus YNL248C, strain rpa49, stronger effect = lower value 1.02 | S. cerevisiae deletion strains, locus YNL322C, strain KRE1 (second series), stronger effect = lower value 0.994 | S. cerevisiae deletion strains, locus YNR049C, strain mso1, stronger effect = lower value 1.03 | S. cerevisiae deletion strains, locus YOR001W, strain rrp6, stronger effect = lower value 1.02 | S. cerevisiae deletion strains, locus YOR070C, strain gyp1, stronger effect = lower value 1.01 | S. cerevisiae deletion strains, locus YOR080W, strain dia2, stronger effect = lower value 1.01 | S. cerevisiae deletion strains, locus YOR083W, strain WHI5, stronger effect = lower value 1.01 | S. cerevisiae deletion strains, locus YOR106W, strain vam3, stronger effect = lower value 0.997 | S. cerevisiae deletion strains, locus YOR231W, strain MKK1, stronger effect = lower value 1.01 | S. cerevisiae deletion strains, locus YOR265W, strain rbl2, stronger effect = lower value 1.02 | S. cerevisiae deletion strains, locus YOR270C, strain vph1, stronger effect = lower value 1.04 | S. cerevisiae deletion strains, locus YOR290C, strain snf2, stronger effect = lower value 1 | S. cerevisiae deletion strains, locus YPL051W, strain arl3, stronger effect = lower value 1.01 | S. cerevisiae deletion strains, locus YPL078C, strain atp4, stronger effect = lower value 1.02 | S. cerevisiae deletion strains, locus YPL106C, strain sse1, stronger effect = lower value 1 | S. cerevisiae deletion strains, locus YPL240C, strain hsp82, stronger effect = lower value 1.01 | S. cerevisiae deletion strains, locus YPL256C, strain CLN2, stronger effect = lower value 1.04
